Assay results reported in PubChem BioAssay (NCATS).
A number with no mark means an inactive call. Calls of active or inactive are those of the source. Calls come from the whole dose curve; as a rule, active = well fitted inhibition curve with a large enough effect; inconclusive = small, poorly fitted or top-dose-only effect; inactive = flat fitted curve, though single readings scatter.

target: Luciferin 4-monooxygenase (Photinus pyralis) (UniProt P08659); experiment: Primary firefly luciferase (FLuc) qHTS assay for identification of artifact compounds. (AID 1845220); details: purified firefly luciferase, luminescence, 5 min; series mostly up to 54.1 µM; activity change, negative = inhibition: at the top concentration; note: nearly all actives have a fitted effect of over 60% in size;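 for activity change, negative = inhibition: plate controls were DMSO vehicle for no effect and no enzyme for full effect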
Method in brief: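 Reaction readout was CCD-imaged luminescence, taken 5 min after adding 10 nM purified firefly enzyme to compound-treated wells holding 10 uM luciferin and ATP in pH 7.6 buffer.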
Potency is the fitted concentration of half-maximal effect.

| Structure (SMILES) | activity change, negative = inhibition | outcome | Potency |
| --- | --- | --- | --- |
| CC(=O)O[C@H]1CC[C@@]2(CI)C(=CC[C@@H]3[C@@H]2CC[C@]2(C)[C@@H]([C@H](C)CCCC(C)C)CC[C@@H]32)C1 | 3.6% [at 11.6 µM] | – | – |
| C=C1C[C@@]23CC[C@@H]4[C@](C)(C(=O)O)CCC[C@@]4(C)C2=CC[C@H]1C3 | – | inactive | – |
| C[C@@H]1CC[C@H]2C(C)(C)[C@H](O)[C@H](O)C[C@]2(C)[C@@]12Cc1c(O)cc3c(c1O2)CNC3=O | 4.2% | – | – |
| C=C1CC23CC1(O)CCC2C1=CC2OC(=O)C(C)(C2O)C1C3C(=O)O (centres undefined) | -1.38% | – | – |
| COC(=O)[C@@H]1C2CC3c4[nH]c5ccccc5c4CCN3CC2CC[C@@H]1O (some centres undefined) | 0.619% | – | – |
| c1ccc(Nc2nc3c(s2)CCCc2[nH]ncc2-3)nc1 | – | – | 8.49 µM (active) |
| CC(=O)N[C@H]1CCN(c2ccc(C3=NOC(CN[S+](=O)([O-])C(C)C)C3)cc2F)C1 (some centres undefined) | 4.92% | – | – |
| CCC[C@@H]1C[C@@H](C(=O)N[C@@H]([C@H]2O[C@H](SC)[C@H](O)[C@@H](O)[C@@H]2O)[C@@H](C)O)N(C)C1 | 2.18% | – | – |
| Nc1nc(CC(=O)Nc2ccc(CCNCC(O)c3ccccc3)cc2)cs1 (centres undefined) | – | inactive | – |
| N#CC1C(=O)Nc2scc(-c3ccc(-c4ccccc4O)cc3)c2C1=O (centres undefined) | -5.2% | – | – |
| NCc1c[nH]c(=S)n1C1CCc2c(F)cc(F)cc2C1 (centres undefined) | – | inactive | – |
| CCOc1c2c(c(OCC)c3ccccc13)C(=O)N(c1ccc(CC(=O)NS(=O)(=O)c3ccccc3)cc1)C2 | – | inactive | – |
| CC(=O)O[C@@]1(C)C[C@@H](O)[C@]2(O)C=CO[C@@H](O[C@@H]3O[C@H](CO)[C@@H](O)[C@H](O)[C@H]3O)[C@@H]21 | 0.901% [at 25.7 µM] | – | – |
| O=C(O)C[C@@H](NC(=O)c1cc(-c2ccc(-c3ccncc3)cc2)cs1)c1ccccc1 | – | – | 6.75 µM (active) |
| CC1C/C=C/C=C\CCCCC(O)C/C=C/C(=O)O1 (centres undefined) | -0.976% | – | – |
| CC(C)CC1(C(=O)OCc2ccc(O[C@@H]3O[C@H](CO)[C@@H](O)[C@H](O)[C@H]3O)cc2)CC(=O)OC(C(=O)O)CC(=O)OCC2OC(O1)C(OC(=O)/C=C/c1ccc(O)cc1)C(O)C2O (some centres undefined) | 3.35% [at 11.6 µM] | – | – |
| COc1ccc2c(c1O)OC[C@H]1c3ccc(O)cc3O[C@@H]21 | -0.853% | – | – |

| Structure (SMILES) | activity change, negative = inhibition | outcome | Potency |
| --- | --- | --- | --- |
| CC(=O)Oc1cc2c(s1)CCN([C@H](C(=O)C1CC1)c1ccccc1F)C2 | – | inactive | – |
| CC(C)c1nc(N(C)S(C)(=O)=O)nc(-c2ccc(F)cc2)c1/C=C/[C@@H](O)C[C@@H](O)CC(=O)O | 1.11% | – | – |
| Cn1c(=O)cc(N2CCCC(N)C2)n(Cc2ccccc2C#N)c1=O (centres undefined) | 1.89% | – | – |
| C#Cc1cnc2[nH]c(=O)n(C(CC)CC)c2n1 | – | inactive | – |
| CCC[C@@H]1C[C@@H](C(=O)N[C@H](C(C)Cl)[C@H]2O[C@H](SC)[C@H](O)[C@@H](O)[C@H]2O)N(C)C1 (some centres undefined) | – | inactive | – |
| CC(NCc1ccc(OCc2cccc(F)c2)cc1)C(N)=O (centres undefined) | -12% | – | – |
| CC[C@@H](c1ccc(F)c(F)c1)n1c(C(=O)OC)c(-c2ccno2)[nH]c1=S | 0.101% | – | – |
| C/C=C(/C)C(=O)O[C@H]1C=C(C)C[C@H](OC(=O)c2ccc(O)cc2)C2[C@](O)(C(C)C)CC[C@@]21C (some centres undefined) | – | inactive [at 25.7 µM] | – |
| Nc1ncnc2c1ncn2[C@H]1CCCO1 | – | inactive | – |
| Cc1nnc(C(C)C)n1C1CC2CCC(C1)N2CCC(NC(=O)C1CCC(F)(F)CC1)c1ccccc1 (centres undefined) | 2.67% | – | – |
| CC(C)[C@@H](C)/C=C/[C@@H](C)[C@H]1CC[C@H]2C3=CC=C4C[C@@H](O)CC[C@]4(C)[C@H]3CC[C@]12C | 0.356% [at 25.7 µM] | – | – |
| CCOC(=O)[C@H](CCc1ccccc1)N[C@@H](C)C(=O)N1C2CCCCC2C[C@H]1C(=O)O (some centres undefined) | 2.5% | – | – |
| C[C@@H]1C/C=C/C=C\C=C\C=C\[C@H](O[C@@H]2O[C@H](C)[C@@H](O)[C@H](N)[C@@H]2O)C[C@@H]2O[C@](O)(C[C@@H](O)C[C@H]3O[C@@H]3/C=C/C(=O)O1)C[C@H](O)[C@H]2C(=O)O | – | inactive [at 25.7 µM] | – |
| CC1CCC2C(C)(C)C(O)CCC2(C)C12Cc1c(O)cc3c(c1O2)C(N)=NC3 (centres undefined) | 4.37% | – | – |
| COC1C=C([C@@H]2CC=C3[C@@]4(C)C(CC[C@]32C)[C@@]2(C)C=CC(=O)C(C)(C)C2C[C@H]4OC(C)=O)C(=O)O1 (some centres undefined) | -1.85% [at 25.7 µM] | – | – |
| O=C(O)c1cnn(-c2nc3cc(OC(F)(F)F)c(Cl)cc3[nH]2)c1 | – | – | 3.01 µM (active) |
| C/C=C/C=C/C=C/C(=O)O[C@@H]1C=C(CO)C(O)(C(=O)O)[C@@]2(C)CCCC(C)(C)[C@H]12 (some centres undefined) | 0.222% [at 25.7 µM] | – | – |
